Assay results reported in paper PMC5540273 (PLoS ONE, 2017).
“And” between values parts separate entries of the source, which are not always exact repeats. Equal entries are not always repeated. Where two headings read alike, the source gives them in different places.

How the values were obtained:
[1] = test system: IRAK3; conditions: concentration: 1 μM, replicates: in singlicate, n = 1
[2] = test system: IRAK4; conditions: concentration: 1 μM, replicates: in singlicate, n = 1
[3] = test system: ITK; conditions: concentration: 1 μM, replicates: in singlicate, n = 1
[4] = test system: JAK1(JH1domain-catalytic); conditions: concentration: 1 μM, replicates: in singlicate, n = 1
[5] = test system: JAK1(JH2domain-pseudokinase); conditions: concentration: 1 μM, replicates: in singlicate, n = 1
[6] = test system: JAK2(JH1domain-catalytic); conditions: concentration: 1 μM, replicates: in singlicate, n = 1
[7] = test system: JAK3(JH1domain-catalytic); conditions: concentration: 1 μM, replicates: in singlicate, n = 1
[8] = test system: T1, JNK1; conditions: concentration: 1 μM, replicates: in singlicate, n = 1
T1 construct: gene MAPK8

[9] = test system: T2, JNK2; conditions: concentration: 1 μM, replicates: in singlicate, n = 1
T2 construct: gene MAPK9

[10] = test system: T3, JNK3; conditions: concentration: 1 μM, replicates: in singlicate, n = 1
T3 construct: gene MAPK10

[11] = test system: KIT-autoinhibited; conditions: concentration: 1 μM, replicates: in singlicate, n = 1
[12] = test system: KIT; conditions: concentration: 1 μM, replicates: in singlicate, n = 1
[13] = test system: LATS1; conditions: concentration: 1 μM, replicates: in singlicate, n = 1
[14] = test system: LATS2; conditions: concentration: 1 μM, replicates: in singlicate, n = 1
[15] = test system: LCK; conditions: concentration: 1 μM, replicates: in singlicate, n = 1
[16] = test system: LIMK1; conditions: concentration: 1 μM, replicates: in singlicate; n = 1
[17] = test system: LIMK2; conditions: concentration: 1 μM, replicates: in singlicate, n = 1
[18] = test system: T4, LKB1; conditions: concentration: 1 μM, replicates: in singlicate, n = 1
T4 construct: gene STK11

[19] = test system: T5, LOK; conditions: concentration: 1 μM, replicates: in singlicate, n = 1
T5 construct: gene STK10

[20] = test system: LRRK2; conditions: concentration: 1 μM, replicates: in singlicate, n = 1
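Note: KINOMEscan kinase panel screen.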

SMILES: Cl.Nc1ncnc2occ(-c3ccc(NC(=O)Nc4cc(C(F)(F)F)ccc4F)cc3)c12 [SB-707548]
- %Inh [1]: 0%
- %Inh [2]: 3%
- %Inh [3]: 9%
- %Inh [4]: 50%
- %Inh [5]: 7%
- %Inh [6]: 59%
- %Inh [7]: 23%
- %Inh [8]: 9%
- %Inh [9]: 94.9%
- %Inh [10]: 12%
- %Inh [11]: 79%
- %Inh [12]: 99.9%
- %Inh [13]: 0%
- %Inh [14]: 40%
- %Inh [15]: 88%
- %Inh [16]: 25%
- %Inh [17]: 34%
- %Inh [18]: 21%
- %Inh [19]: 99.9%
- %Inh [20]: 2%

SMILES: Cc1nnc(-c2ccc3occ(-c4ccc(C(C)O)cc4)c3c2)o1 (centres unmarked)
- %Inh [1]: 1%
- %Inh [2]: 32%
- %Inh [3]: 14%
- %Inh [4]: 0%
- %Inh [5]: 5%
- %Inh [6]: 6%
- %Inh [7]: 9%
- %Inh [8]: 2%
- %Inh [9]: 0%
- %Inh [10]: 0%
- %Inh [11]: 0%
- %Inh [12]: 11%
- %Inh [13]: 15%
- %Inh [14]: 12%
- %Inh [15]: 2%
- %Inh [16]: 29%
- %Inh [17]: 0%
- %Inh [18]: 7%
- %Inh [19]: 4%
- %Inh [20]: 4%

SMILES: Cc1c(Cn2c(C)nn3c(=O)cc(N4CCOC(C)C4)nc23)cccc1C(F)(F)F (centres unmarked) [GSK2344444]
- %Inh [1]: 0%
- %Inh [2]: 13%
- %Inh [3]: 7%
- %Inh [4]: 2%
- %Inh [5]: 0%
- %Inh [6]: 19%
- %Inh [7]: 38%
- %Inh [8]: 0%
- %Inh [9]: 8%
- %Inh [10]: 2%
- %Inh [11]: 4%
- %Inh [12]: 1%
- %Inh [13]: 0%
- %Inh [14]: 0%
- %Inh [15]: 20%
- %Inh [16]: 0%
- %Inh [17]: 11%
- %Inh [18]: 0%
- %Inh [19]: 0%
- %Inh [20]: 25%

SMILES: CC(C)Oc1ccc2c(-c3ccnc(Nc4ccc(N5CCN(C)CC5)cc4)n3)cnn2n1 [GW696155]
- %Inh [1]: 94.2%
- %Inh [2]: 60%
- %Inh [3]: 0%
- %Inh [4]: 48%
- %Inh [5]: 93.5%
- %Inh [6]: 99.4%
- %Inh [7]: 100%
- %Inh [8]: 100%
- %Inh [9]: 99.7%
- %Inh [10]: 99.9%
- %Inh [11]: 43%
- %Inh [12]: 91.1%
- %Inh [13]: 0%
- %Inh [14]: 43%
- %Inh [15]: 92.6%
- %Inh [16]: 85%
- %Inh [17]: 100%
- %Inh [18]: 73%
- %Inh [19]: 0%
- %Inh [20]: 27%

SMILES: CCc1ccnc(/C=C/c2n[nH]c3cc(Sc4ccccc4C(=O)NC)ccc23)c1
- %Inh [1]: 32%
- %Inh [2]: 5%
- %Inh [3]: 1%
- %Inh [4]: 0%
- %Inh [5]: 0%
- %Inh [6]: 0%
- %Inh [7]: 0%
- %Inh [8]: 0%
- %Inh [9]: 3%
- %Inh [10]: 0%
- %Inh [11]: 96.9%
- %Inh [12]: 100%
- %Inh [13]: 9%
- %Inh [14]: 0%
- %Inh [15]: 5%
- %Inh [16]: 0%
- %Inh [17]: 0%
- %Inh [18]: 0%
- %Inh [19]: 23%
- %Inh [20]: 23%

SMILES: O=c1cc(N2CCOCC2)nc2n(Cc3cccc4ccccc34)ccn12 [GSK2333389]
- %Inh [1]: 0%
- %Inh [2]: 20%
- %Inh [3]: 21%
- %Inh [4]: 7%
- %Inh [5]: 0%
- %Inh [6]: 17%
- %Inh [7]: 0%
- %Inh [8]: 21%
- %Inh [9]: 0%
- %Inh [10]: 0%
- %Inh [11]: 0%
- %Inh [12]: 11%
- %Inh [13]: 0%
- %Inh [14]: 0%
- %Inh [15]: 2%
- %Inh [16]: 0%
- %Inh [17]: 0%
- %Inh [18]: 2%
- %Inh [19]: 0%
- %Inh [20]: 59%

SMILES: [2H]C([2H])(c1cccc(C(F)(F)F)c1C)n1ccn2c(=O)nc(N3CCOCC3)cc12 [GSK2336394]
- %Inh [1]: 0%
- %Inh [2]: 16%
- %Inh [3]: 17%
- %Inh [4]: 18%
- %Inh [5]: 0%
- %Inh [6]: 0%
- %Inh [7]: 0%
- %Inh [8]: 21%
- %Inh [9]: 23%
- %Inh [10]: 9%
- %Inh [11]: 0%
- %Inh [12]: 14%
- %Inh [13]: 11%
- %Inh [14]: 0%
- %Inh [15]: 25%
- %Inh [16]: 15%
- %Inh [17]: 0%
- %Inh [18]: 0%
- %Inh [19]: 0%
- %Inh [20]: 0%

SMILES: NCCNS(=O)(=O)c1ccc(-c2ccnc3[nH]ccc23)cc1 [GSK977617]
- %Inh ([1]; 1 µM): 60% and 39%
- %Inh ([2]; 1 µM): 22% and 8%
- %Inh ([3]; 1 µM): 66% and 44%
- %Inh ([4]; 1 µM): 38% and 26%
- %Inh ([5]; 1 µM): 32% and 25%
- %Inh ([6]; 1 µM): 95.6% and 90.8%
- %Inh ([7]; 1 µM): 83% and 84%
- %Inh ([8]; 1 µM): 42% and 18%
- %Inh ([9]; 1 µM): 30% and 9%
- %Inh ([10]; 1 µM): 27% and 15%
- %Inh ([11]; 1 µM): 0% and 21%
- %Inh ([12]; 1 µM): 44% and 28%
- %Inh ([13]; 1 µM): 75% and 70%
- %Inh ([14]; 1 µM): 95.8% and 95.9%
- %Inh ([15]; 1 µM): 38% and 3%
- %Inh [16]: 0%
- %Inh ([17]; 1 µM): 6% and 12%
- %Inh ([18]; 1 µM): 0% and 2%
- %Inh ([19]; 1 µM): 12% and 0%
- %Inh ([20]; 1 µM): 17% and 0%

SMILES: COc1ccc(Nc2ncc(C#N)c(Nc3ccccc3C(N)=O)n2)cc1N1CCN(C)CC1.Cl [GSK1558669]
- %Inh [1]: 100%
- %Inh [2]: 99.4%
- %Inh [3]: 99.8%
- %Inh [4]: 0%
- %Inh [5]: 99.9%
- %Inh [6]: 99.1%
- %Inh [7]: 98.8%
- %Inh [8]: 99.5%
- %Inh [9]: 100%
- %Inh [10]: 99.9%
- %Inh [11]: 96.1%
- %Inh [12]: 99.9%
- %Inh [13]: 78%
- %Inh [14]: 98.9%
- %Inh [15]: 100%
- %Inh [16]: 85%
- %Inh [17]: 93.4%
- %Inh [18]: 58%
- %Inh [19]: 99%
- %Inh [20]: 98.8%

SMILES: COc1ccc(Nc2nccc(N3CCC(NC(=O)Nc4cc(C)ccc4C)C3)n2)cc1 (centres unmarked) [GSK1379741]
- %Inh [1]: 19%
- %Inh [2]: 16%
- %Inh [3]: 10%
- %Inh [4]: 23%
- %Inh [5]: 0%
- %Inh [6]: 0%
- %Inh [7]: 0%
- %Inh [8]: 24%
- %Inh [9]: 0%
- %Inh [10]: 5%
- %Inh [11]: 0%
- %Inh [12]: 25%
- %Inh [13]: 0%
- %Inh [14]: 0%
- %Inh [15]: 0%
- %Inh [16]: 0%
- %Inh [17]: 0%
- %Inh [18]: 0%
- %Inh [19]: 0%
- %Inh [20]: 0%
